Seven compounds from PubChem BioAssay (NCI) can be followed below.

Among the test systems are HCT-15 colon; HT29 colon; SNB-75 CNS; SNB-19 CNS; U251 CNS; PC-3 prostate; SK-MEL-5 melanoma; UACC-62 melanoma; LOX IMVI melanoma; SK-MEL-28 melanoma; SK-MEL-2 melanoma; SN12C renal; UO-31 renal; TK-10 renal; ACHN renal; CAKI-1 renal; A498 renal; CCRF-CEM leukemia; MOLT-4 leukemia; EKVX NSCLC.
Common to all, as to assay: NCI-60 one-dose screen, 48 h (100 = growth as untreated, 0 = no growth, -100 = all killed)
Holding throughout (details): 10 µM unless noted

About 83,000 compounds went through this panel and 20% of them were active in at least one assay; those are over-represented in the sample as a whole.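 Single-dose data. Exposure time 48 hours. Values below 10 considered active.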 Unmarked numbers belong to inactive results. The source made the active and inactive calls.

Regarding `O=S(=O)(Nc1ncccn1)c1ccc(Nc2ccc3nnc(-c4ccncc4)n3n2)cc1`, the growth is 99.3% in the test with HCT-15 colon; 116% in the test on HT29 colon; 86.9% with SNB-75 CNS; 99.7% in the test on SNB-19 CNS; 102% in the test with U251 CNS; 102% in the test on PC-3 prostate. The growth in the test with SK-MEL-5 melanoma was 100%; in the test with UACC-62 melanoma, 99.1%; in the test with LOX IMVI melanoma, 95.1%; in the test on SK-MEL-28 melanoma, 99.1%; with SK-MEL-2 melanoma, 125%; in the test on SN12C renal, 93.9%. Besides, the growth in the test on UO-31 renal is 81%; in the test with TK-10 renal, 115%; in the test with ACHN renal, 98.6%; in the test on CAKI-1 renal, 99.6%; with A498 renal, 87.5%; with CCRF-CEM leukemia, 94.3%. Besides, in the test on MOLT-4 leukemia, the growth was 109%.

With `COc1ccc(-c2cc(=O)oc3c4c(ccc23)OCN(Cc2ccc(F)cc2)C4)cc1`, the growth in the test with HCT-15 colon is 64.3%; in the test on HT29 colon, 42.4%; in the test on SNB-75 CNS it was 69.7%; with SNB-19 CNS it was 72.2%; in the test with U251 CNS, 59%; with PC-3 prostate, 54.9%. In addition, the growth with SK-MEL-5 melanoma was 3.99% (active); with UACC-62 melanoma, 61.6%; in the test on LOX IMVI melanoma, 73%; in the test with SK-MEL-28 melanoma, 83.4%; in the test on SK-MEL-2 melanoma it was 94.2%; in the test on SN12C renal it was 58.6%. Moreover, the growth is 42.7% in the test with UO-31 renal; 62.4% with TK-10 renal; 64.7% in the test on ACHN renal; 51.7% in the test on CAKI-1 renal; 38.9% in the test with A498 renal; 52.4% in the test with CCRF-CEM leukemia. The growth in the test on MOLT-4 leukemia was 39.9%.

As to `N#CCCN1CCN(CCC#N)C1=S`, the growth is 106% with HCT-15 colon; 98.6% with HT29 colon; 95.6% with SNB-75 CNS; 98.5% in the test with SNB-19 CNS; 101% with U251 CNS; 99.6% in the test on PC-3 prostate. Also, the growth with SK-MEL-5 melanoma is 110%; with UACC-62 melanoma, 91.4%; in the test with LOX IMVI melanoma it was 104%; with SK-MEL-28 melanoma, 122%; in the test on SK-MEL-2 melanoma, 93.4%; in the test with EKVX NSCLC, 102%. In addition, the growth was 95.2% in the test with SN12C renal; 98.1% in the test with TK-10 renal; 102% in the test with ACHN renal; 86.4% in the test on CAKI-1 renal; 87.9% in the test with A498 renal; 111% in the test with CCRF-CEM leukemia. For the same compound, the growth in the test with MOLT-4 leukemia is 103%.

Regarding `Cc1oc2c(c1C(=O)N1CC[C@@H](N)C1)C(=O)c1c(c(O)c3ccccc3c1O)C2=O`, the growth is 20.7% with HCT-15 colon; 11.3% in the test on HT29 colon; 31.8% in the test on SNB-75 CNS; 40% with SNB-19 CNS; 23.8% in the test with U251 CNS; 10.9% with PC-3 prostate. The growth with SK-MEL-5 melanoma is 42.7%; in the test with UACC-62 melanoma, 55.2%; with LOX IMVI melanoma, 24.9%; in the test with SK-MEL-28 melanoma, 62.9%; with SK-MEL-2 melanoma, 77.4%; in the test on SN12C renal it was 22%. Moreover, the growth in the test on UO-31 renal was 4.23% (active); in the test on TK-10 renal, 57%; in the test with ACHN renal it was 14.8%; in the test with CAKI-1 renal, 28.1%; with A498 renal, 61.5%; with CCRF-CEM leukemia, -3.65% (active). Also, the growth with MOLT-4 leukemia is 0.576% (active).

Regarding `Clc1cccc(Cl)c1Nc1ccc2nnc(-c3ccncc3)n2n1`, the growth with HCT-15 colon was 90.9%; in the test on HT29 colon, 106%; with SNB-75 CNS, 99.4%; in the test on SNB-19 CNS, 101%; in the test on U251 CNS, 103%; in the test on PC-3 prostate, 101%. In addition, the growth in the test with SK-MEL-5 melanoma is 100%; in the test with UACC-62 melanoma, 106%; with LOX IMVI melanoma, 93.2%; in the test on SK-MEL-28 melanoma, 105%; in the test on SK-MEL-2 melanoma, 104%; with SN12C renal, 95.9%. In addition, the growth in the test with UO-31 renal is 96.1%; with TK-10 renal, 102%; in the test with ACHN renal it was 105%; in the test on CAKI-1 renal, 89.2%; with A498 renal it was 90.5%; in the test with CCRF-CEM leukemia it was 80.7%. Besides, the growth with MOLT-4 leukemia was 96.1%.

For the compound `CN([N-]C(=O)CC(=O)[N-]N(C)C(=S)c1ccccc1)C(=S)c1ccccc1.[Cu+2]`, the growth with HCT-15 colon was 2.52% (active); with HT29 colon, -77.8% (active); with SNB-75 CNS, -96.8% (active); in the test on SNB-19 CNS it was -96.1% (active); in the test with U251 CNS it was -99% (active); in the test on PC-3 prostate, -53% (active). The growth in the test with SK-MEL-5 melanoma is -94.6% (active); with UACC-62 melanoma, -92.4% (active); in the test on LOX IMVI melanoma it was -93.1% (active); in the test on SK-MEL-28 melanoma, -94.7% (active); in the test on SK-MEL-2 melanoma it was -90.2% (active); with SN12C renal it was -97.9% (active). For the same compound, the growth in the test on UO-31 renal was -97.5% (active); in the test on TK-10 renal, -99.1% (active); in the test with ACHN renal, -50.6% (active); with CAKI-1 renal, -94.7% (active); in the test on A498 renal, -93.9% (active); in the test with CCRF-CEM leukemia, -19.7% (active). Further, the growth with MOLT-4 leukemia is -36.2% (active).

On to `O=C(NCc1ccc(F)cc1)C1CN(c2ccc(Cl)cc2)N(c2ccc(Cl)cc2)C1=O` (stereo not drawn), for which the growth in the test on HCT-15 colon was 45.1%; in the test on HT29 colon, 25.6%; in the test with SNB-75 CNS, 36.7%; with SNB-19 CNS, 78.1%; in the test on U251 CNS it was 56.6%; with PC-3 prostate it was 61.9%. The growth with SK-MEL-5 melanoma is 52.9%; with UACC-62 melanoma, 42%; in the test on LOX IMVI melanoma, 72.3%; in the test with SK-MEL-28 melanoma, 74.9%; in the test with SK-MEL-2 melanoma, 64.6%; in the test on EKVX NSCLC, 74.8%. The growth with UO-31 renal was 51%; with TK-10 renal, 100%; in the test on ACHN renal, 75.6%; in the test on CAKI-1 renal, 57.6%; in the test with A498 renal, 39.8%; in the test with CCRF-CEM leukemia it was 61.8%. The growth in the test on MOLT-4 leukemia is 37.1%.
